Assay [1] in a line: inhibitors of TNFa-induced NFkB p65 translocation, primary screen, imaging, HUVEC, MLSMR starter and 10KST1 sets (AID 438;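 active = inhibition above 20% together with a positive visual image hit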;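 note: compound added about 3h40 before a 20 min TNFalpha stimulation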;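 for inhibition: signal is the nuclear over cytoplasmic p65 intensity ratio per well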). As to conditions: HUVEC TNFa-induced p65 nuclear translocation; cell count: measured here: nuclei count (cytotoxicity indicator), at 2.08 µM; inhibition: at 2 µM, stronger effect = higher value, 0% TNFa-plus-vehicle, 100% no-TNFa wells.
Assay [2] can be described thus: inhibitors of mutant huntingtin aggregation, primary screen, imaging, exon1htt(103Q)mCFP cells, high-content imaging (AID 483;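 active = visual image review flags a hit and inhibition of aggregation exceeds 20%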;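 note: compound exposure lasted 3 days before fixation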;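 for nuclei count: percent of the per-plate median nuclei count of sample wells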). As to conditions: exon1htt(103Q)mCFP cell line, aggregate imaging, at 2 µM; inhibition of aggregation: stronger effect = higher value; nuclei count: measured here: cell count, toxicity.
Assay [3] can be described thus: inhibitors of E-selectin induction by TNFa, primary screen, imaging, HUVEC, immunofluorescence, MLSMR starter and 10KST1 sets (AID 487;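 active = visually confirmed hit in the image check and inhibition above 20%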;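 for inhibition: signal is fraction of cell area covered by stained E-selectin grains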;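 for nuclei count: 100% = median nuclei count of all wells on the same plate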). The following applies: HUVEC TNFalpha-induced E-selectin immunofluorescence imaging, at 2 µM; inhibition: stronger effect = higher value; nuclei count: measured here: cell number, toxicity.
The target of assay [4] is Voltage-gated potassium channel subunit beta-2 (Rattus norvegicus) (UniProt P62483). Nature of the assay: KvBeta enzyme negative modulators, primary screen, biochemical, NADPH fluorescence (AID 622;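 active = fluorescence slope higher than the sample average by over 3 SD, cut at about -0.22 in these data, passing the limit was not always enough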;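 note: slope of raw intensity against log time taken from 70 to 1610 s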). The following applies: recombinant KvBeta, 4-cyanobenzaldehyde reduction, at 10 µM, stronger effect = higher value.
Assay [5] has the same target. As to the kind of experiment: KvBeta positive modulators, primary screen, biochemical, NADPH fluorescence (AID 623;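 active = NADPH fluorescence slope more negative than the mean of all samples by about 3 SD, 99.7% confidence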;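 note: fluorescence intensity change per second fitted from 20 to 320 s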). The following applies: Recombinant KvBeta, NADPH fluorescence decrease slope, 10 min; at 10 µM; stronger effect = lower value.
The target of assay [6] is Alpha-2C adrenergic receptor (Homo sapiens) (UniProt P18825). Nature of the assay: modulators of alpha2C/GIRK thallium flux, primary screen, cell-based, HEK293 alpha2C/GIRK1/2 (AID 624;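 active = fluorescence slope after compound addition differing from the mean of all screened samples at 99.7% confidence, in either direction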;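 note: slope of fluorescence ratio to pre-addition baseline per second over 15 to 24 s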). The following applies: thallium flux BTC fluorescence, at 10 µM, actives lie on both sides.
A short description of assay [7]: inhibitors of Sendai virus-induced IRF3 signaling, primary screen, TLR/RLR signaling modifier project, cell-based, Sendai virus stimulus, luciferase, 10K MLSCN set (AID 602276).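 Note: firefly luciferase from ISG56 promoter only with Renilla not read in this screen; 0% = Sendai virus plus DMSO and 100% = medium plus DMSO without virus.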 The following applies: HEK293 RL24 IRF3 luciferase reporter, at 10 µM, stronger effect = higher value.
The nature of assay [8]: inhibitors of poly I:C-induced TLR3 signaling, primary screen, cell-based, poly I:C stimulus, luciferase, 10K MLSCN set (AID 602277;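 active = inhibition of the reporter signal at or above 50%; inactive = inhibition below 50%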). The following applies: HEK293-TLR3 RL24 IRF3 luciferase reporter, at 10 µM, stronger effect = higher value. On the technique in general: A reporter such as luciferase makes a cellular process visible.

From PubChem BioAssay come the findings set out here.

The source made the active and inactive calls.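 Rule for the calls, unless noted: active = inhibition at or above 50% at 10 µM; inactive = inhibition below 50%.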

Sequence of Alpha-2C adrenergic receptor (Homo sapiens) (P18825 whole entry, looked up): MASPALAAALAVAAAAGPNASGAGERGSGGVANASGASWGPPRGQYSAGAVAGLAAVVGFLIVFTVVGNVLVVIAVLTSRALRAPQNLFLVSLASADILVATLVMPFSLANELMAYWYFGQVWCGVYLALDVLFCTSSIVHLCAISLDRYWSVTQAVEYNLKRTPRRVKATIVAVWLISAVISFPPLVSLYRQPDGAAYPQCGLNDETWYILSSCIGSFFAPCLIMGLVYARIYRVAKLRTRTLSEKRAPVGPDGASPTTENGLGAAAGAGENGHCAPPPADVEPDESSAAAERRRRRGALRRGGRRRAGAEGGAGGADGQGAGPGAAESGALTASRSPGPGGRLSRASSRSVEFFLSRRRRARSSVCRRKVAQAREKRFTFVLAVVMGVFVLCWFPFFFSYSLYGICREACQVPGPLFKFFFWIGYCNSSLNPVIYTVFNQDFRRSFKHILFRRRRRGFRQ
Sequence of Voltage-gated potassium channel subunit beta-2 (Rattus norvegicus) (P62483 whole entry, looked up): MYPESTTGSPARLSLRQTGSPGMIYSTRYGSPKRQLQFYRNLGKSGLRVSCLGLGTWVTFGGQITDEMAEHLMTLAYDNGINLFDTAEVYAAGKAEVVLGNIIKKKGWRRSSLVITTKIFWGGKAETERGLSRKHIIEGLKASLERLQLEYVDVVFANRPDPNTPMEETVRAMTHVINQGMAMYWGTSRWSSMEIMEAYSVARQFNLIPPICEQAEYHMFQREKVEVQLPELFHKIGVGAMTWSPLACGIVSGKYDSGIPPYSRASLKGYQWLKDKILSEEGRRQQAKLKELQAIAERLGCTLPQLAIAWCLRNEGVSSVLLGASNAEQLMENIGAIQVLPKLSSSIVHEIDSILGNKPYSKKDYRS

As to `CC(C)CCNc1cc(=O)n(C)c(=O)n1C`, the cell count in assay [1] is 686. Also, the inhibition in assay [1] was -3.9% (inactive); in assay [3], 28.9% (inactive); in assay [7] it was 0.49% (inactive); in assay [8] it was 8.23% (inactive). Also, the inhibition of aggregation in assay [2] is -15.5% (inactive). Further, the nuclei count in assay [2] stood at 108%; in assay [3], 88%. For the same compound, the fluorescence slope in assay [4] was -0.459 (inactive). The NADPH fluorescence slope in assay [5] is 5e-05 (inactive). For the same compound, the slope in assay [6] was 0.00778 (inactive).
With `COc1ccc(-n2c(Cc3cccn3C)nnc2SCC(N)=O)cc1`, in assay [1], the cell count is 531. Also, the inhibition in assay [1] is -4.4% (inactive); in assay [3], 1.4% (inactive); in assay [7], 17.9% (inactive); in assay [8], 27.2% (inactive). Moreover, the inhibition of aggregation in assay [2] is 6.6% (inactive). The nuclei count in assay [2] was found to be 63.8%; in assay [3] it was 99.3%. Besides, the fluorescence slope in assay [4] is -0.59 (inactive). In assay [5], the NADPH fluorescence slope is -3.3e-05 (inactive). Moreover, the slope in assay [6] is 0.00644 (inactive).
In the case of `CC1(C)CC(=O)C(C=NCC2CCNCC2)=C(O)C1`, the cell count in assay [1] is 249. The inhibition in assay [1] was -2.1% (inactive); in assay [3], -10.9% (inactive); in assay [7], 3.67% (inactive); in assay [8], 27.1% (inactive). The inhibition of aggregation in assay [2] is 6.8% (inactive). In addition, the nuclei count in assay [2] was 74.8%; in assay [3] it was 116%. For the same compound, in assay [4], the fluorescence slope is -0.466 (inactive). In addition, in assay [5], the NADPH fluorescence slope is -4.9e-06 (inactive). Also, the slope in assay [6] is 0.00268 (inactive).
On to `C/C(Cl)=C/Cn1c(SCc2ccc(Cl)cc2)nc2c1c(=O)[nH]c(=O)n2C`, for which the cell count in assay [1] turned out to be 551. The inhibition is -9.4% (inactive) in assay [1], 15% (inactive) in assay [3], 4.08% (inactive) in assay [7] and 12% (inactive) in assay [8]. In assay [2], the inhibition of aggregation was 10.9% (inactive). Besides, the nuclei count came out at 108% in assay [2] and 96.1% in assay [3]. In addition, the fluorescence slope in assay [4] is -0.513 (inactive). For the same compound, in assay [5], the NADPH fluorescence slope was -2.3e-05 (inactive). Also, in assay [6], the slope was 0.00751 (inactive).
Regarding `COc1ccc(-c2nnc(SCC(=O)NC(C)c3ccccc3)o2)cc1` (centres undefined), in assay [1], the cell count is 617. Besides, the inhibition in assay [1] was 4.4% (inactive); in assay [3] it was -7.4% (inactive); in assay [7], 5.82% (inactive); in assay [8] it was 18.9% (inactive). In addition, the inhibition of aggregation in assay [2] was -59% (inactive). The nuclei count in assay [2] amounted to 104%; in assay [3], 111%. Besides, in assay [4], the fluorescence slope was -0.593 (inactive). In assay [5], the NADPH fluorescence slope was -2.5e-05 (inactive). In addition, the slope in assay [6] is 0.00661 (inactive).
For `CC1CCN(C(=O)CSCC(=O)Nc2nc(-c3cccs3)cs2)CC1`, the cell count in assay [1] was 734. The inhibition in assay [1] was -3.4% (inactive); in assay [3] it was -38.7% (inactive); in assay [7] it was 4.81% (inactive); in assay [8] it was -0.513% (inactive). In addition, the inhibition of aggregation in assay [2] was 17.8% (inactive). Also, the figures for the nuclei count in assay [2] and in assay [3] were 94.3% and 114%, respectively. For the same compound, in assay [4], the fluorescence slope was -0.495 (inactive). The NADPH fluorescence slope in assay [5] was -1.9e-05 (inactive). For the same compound, in assay [6], the slope was 0.00893 (inactive).
For `Cc1noc(C)c1CSc1nc2ccccc2s1`, the cell count in assay [1] turned out to be 588. The inhibition in assay [1] was -2.3% (inactive); in assay [3], -4.7% (inactive); in assay [7], 4.37% (inactive); in assay [8], -21.8% (inactive). Also, in assay [2], the inhibition of aggregation is -7.7% (inactive). In addition, the values for the nuclei count in assay [2] and in assay [3] were 113% and 102%, respectively. Besides, in assay [4], the fluorescence slope is -0.515 (inactive). For the same compound, in assay [5], the NADPH fluorescence slope was 2.9e-05 (inactive). In addition, in assay [6], the slope is 0.00595 (inactive).
As to `COc1ccc(-n2c(Cc3cccn3C)nnc2SCC(=O)NCC2CCCO2)cc1` (centres undefined), the cell count in assay [1] stood at 846. Besides, the inhibition in assay [1] was 1.8% (inactive); in assay [3], -182% (inactive); in assay [7], 8.65% (inactive); in assay [8] it was 32% (inactive). Moreover, in assay [2], the inhibition of aggregation was 21.3% (inactive). For the same compound, the nuclei count in assay [2] amounted to 103%; in assay [3], 130%. Besides, in assay [4], the fluorescence slope is -0.56 (inactive). The NADPH fluorescence slope in assay [5] is -3.5e-05 (inactive). For the same compound, the slope in assay [6] is 0.00701 (inactive).
With `Cc1nc2c(-c3ccc(F)cc3)c(C)nn2c(C)c1CCC(=O)NC(C)CCc1ccco1` (centres undefined), the cell count in assay [1] amounted to 791. The inhibition in assay [1] was 0.6% (inactive); in assay [3] it was -23.2% (inactive); in assay [7], 4.5% (inactive); in assay [8] it was 26.9% (inactive). Also, the inhibition of aggregation in assay [2] was -37.7% (inactive). Also, the nuclei count turned out to be 99.5% in assay [2] and 110% in assay [3]. In addition, the fluorescence slope in assay [4] was -0.568 (inactive). For the same compound, the NADPH fluorescence slope in assay [5] was -3.3e-05 (inactive). Moreover, the slope in assay [6] is 0.00479 (inactive).
Turning to `CC(=O)OC1c2ccccc2C(=O)N1c1ccccc1C` (centres undefined), the cell count in assay [1] was determined as 590. Further, the inhibition is 9% (inactive) in assay [1], -51.8% (inactive) in assay [3], 10.3% (inactive) in assay [7] and 22.9% (inactive) in assay [8]. In assay [2], the inhibition of aggregation is -20.1% (inactive). Moreover, the nuclei count in assay [2] turned out to be 85.9%; in assay [3], 115%. The fluorescence slope in assay [4] was -0.586 (inactive). Besides, the NADPH fluorescence slope in assay [5] was -1.7e-05 (inactive). The slope in assay [6] is 0.00543 (inactive).
For the compound `CN1CCCN(CC(O)COCc2cccs2)CC1` (centres undefined), the cell count in assay [1] was 489. Moreover, the inhibition in assay [1] is -6.7% (inactive); in assay [3], -66% (inactive); in assay [7], -7.31% (inactive); in assay [8], 24.2% (inactive). The inhibition of aggregation in assay [2] was -19.8% (inactive). The nuclei count in assay [2] was found to be 108%; in assay [3], 153%. The fluorescence slope in assay [4] was -0.489 (inactive). In assay [5], the NADPH fluorescence slope is -3.2e-05 (inactive). Also, in assay [6], the slope was 0.00614 (inactive).
Turning to `NC(=O)c1cccc(S(=O)(=O)N2CCCCC2)c1`, the cell count in assay [1] was found to be 417. Besides, the inhibition is 3% (inactive) in assay [1], 47.1% (inactive) in assay [3], 4.76% (inactive) in assay [7] and 31.6% (inactive) in assay [8]. Besides, the inhibition of aggregation in assay [2] was 15.9% (inactive). The nuclei count in assay [2] was 105%; in assay [3], 87.4%. Besides, the fluorescence slope in assay [4] is -0.473 (inactive). The NADPH fluorescence slope in assay [5] is -4.7e-05 (inactive). In addition, the slope in assay [6] was 0.006 (inactive).
Take `O=C(c1cnn2c(C(F)F)cc(C3CC3)nc12)N1CCOCC1`: the cell count in assay [1] came out at 666. Moreover, the inhibition in assay [1] was -0.3% (inactive); in assay [3], -13.3% (inactive); in assay [7], 6.43% (inactive); in assay [8] it was 18.5% (inactive). Besides, the inhibition of aggregation in assay [2] was 3.1% (inactive). Moreover, the nuclei count is 96.7% in assay [2] and 94.3% in assay [3]. Moreover, the fluorescence slope in assay [4] was -0.376 (inactive). In addition, the NADPH fluorescence slope in assay [5] was 2.5e-06 (inactive). In addition, in assay [6], the slope was 0.00295 (inactive).
Regarding `CC(=O)c1ccc(-n2nnnc2SCC(=O)N2CCc3ccccc3C2)cc1`, the cell count in assay [1] is 434. Also, the inhibition in assay [1] is -12.9% (inactive); in assay [3], 0% (inactive); in assay [7] it was 2.55% (inactive); in assay [8], 5.8% (inactive). In addition, the inhibition of aggregation in assay [2] was 12.1% (inactive). Further, the values for the nuclei count in assay [2] and in assay [3] were 104% and 93.6%, respectively. Further, in assay [4], the fluorescence slope was -0.51 (inactive). The NADPH fluorescence slope in assay [5] is 2.1e-05 (inactive). The slope in assay [6] was 0.0053 (inactive).

As usually defined, the inhibition is the relative decrease from the control value, in per cent.
